Where “and” joins values, the source holds several entries; their conditions need not be identical. Equal entries are not always repeated. Results filed as inconclusive are left out. More than one record can exist for a structure, and the calls need not agree. Calls of active or inactive are those of the source. The call rests on the fitted dose curve; in most records, active means well fitted curve in the direction sought with a large enough effect in the repeat runs; inconclusive means weak or mixed curves; inactive means no such curve, though single readings can be large; an effect the other way counts as inactive or inconclusive.
Tests used:
[1] = A CellTox Green Cytotoxicity Assay to monitor cytotoxicity in HEK293 cells - 40 hour (AID 1224871); further: nearly all actives have a fitted effect of over 45% in size; further: potency means the concentration at half of the fitted maximal effect
Method in brief: (§1)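 HEK293 cells premixed with CellTox Green dye were seeded at 600 cells/well and left 5 h at 37 C/5% CO2 before pin transfer of 23 nL compound in DMSO. Fluorescence from dye bound to dead-cell DNA was read during 40 h treatment.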

[2] = qHTS RealTime-Glo MT Cell Viability Assay in HEK293 cells - 16 hour (AID 1224872); further: nearly all actives have a fitted effect of over 50% in size; further: potency means the concentration at half of the fitted maximal effect
Method in brief: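 Viability tracked continuously by luminescence as live cells reduce a prosubstrate for NanoLuc; HEK293 cells preincubated 5 h, compound-treated at 37 C, and read at 0, 8, 16, 24, 32 and 40 h.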

[3] = qHTS RealTime-Glo MT Cell Viability Assay in HepG2 cells - 8 hour (AID 1224873); further: nearly all actives have a fitted effect of over 55% in size
Method in brief: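 HepG2 cells (600/well) mixed with RealTime-Glo MT reagent, settled 5 h at 37 C/5% CO2 before compound addition. Nonlytic NanoLuc luminescence from viable-cell prosubstrate reduction read repeatedly during 40 h treatment at 37 C.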

[4] = A CellTox Green Cytotoxicity Assay to monitor cytotoxicity in HEK293 cells - 24 hour (AID 1224875); further: series mostly up to about 77 µM; nearly all actives have a fitted effect of over 45% in size
Method in brief: as §1

[5] = A CellTox Green Cytotoxicity Assay to monitor cytotoxicity in HepG2 cells - 16 hour (AID 1224876); further: nearly all actives have a fitted effect of over 45% in size
Method in brief: (§2)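 HepG2 cells were seeded together with the CellTox Green dye at 600 cells/well, left 5 h at 37 C/5% CO2, then given compounds in DMSO. Fluorescence from dye bound to dead-cell DNA was read repeatedly over 40 h of treatment at 37 C.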

[6] = qHTS RealTime-Glo MT Cell Viability Assay in HepG2 cells - 32 hour (AID 1224877); further: nearly all actives have a fitted effect of over 55% in size
Method in brief: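 Viability was tracked continuously by NanoLuc luminescence from prosubstrate reduced by living HepG2 cells, at successive time points over 40 h of compound exposure. Cells with reagent were preincubated 5 h at 37 °C before compound addition.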

[7] = A CellTox Green Cytotoxicity Assay to monitor cytotoxicity in HepG2 cells - 24 hour (AID 1224878); further: nearly all actives have a fitted effect of over 45% in size
Method in brief: as §2

[8] = A CellTox Green Cytotoxicity Assay to monitor cytotoxicity in HepG2 cells - 40 hour (AID 1224879); further: nearly all actives have a fitted effect of over 40% in size; further: potency means the concentration at half of the fitted maximal effect
Method in brief: as §2

[9] = qHTS RealTime-Glo MT Cell Viability Assay in HEK293 cells - 0 hour (AID 1224880)
Method in brief: (§3)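 HEK293 cells mixed with RealTime-Glo reagents (NanoLuc plus cell-permeant prosubstrate) at 600 cells/well, preincubated 5 h at 37 C/5% CO2, then given 23 nL compound in DMSO. Nonlytic luminescence from viable cells was read at 0, 8, 16, 24, 32 and 40 h.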

[10] = qHTS RealTime-Glo MT Cell Viability Assay in HEK293 cells - 40 hour (AID 1224874); conditions: RealTime-Glo luminescence; max response: stronger effect = lower value; further: nearly all actives have a fitted effect of over 50% in size; further: potency means the concentration at half of the fitted maximal effect
Method in brief: as §3
On the % scale 0 is the no-effect control and ±100 the full control effect.

CC1(C)C(=O)N(Cl)C(=O)N1Cl
inactive: Potency [1] | Potency [2] | Potency [3] | Potency [4] | Potency [5] | Potency [6] | Potency [7] | Potency [8] | Potency [9]

O=C(NCC1CCCCN1)c1cc(OCC(F)(F)F)ccc1OCC(F)(F)F (stereo unspecified)
inactive: Potency [1] | Potency [2] | Potency [3] | Potency [4] | Potency [5] | Potency [6] | Potency [7] | Potency [8] | Potency [9]

Cc1ccncc1
inactive: Potency [1] | Potency [2] | Potency [3] | max response [10] 1.94% and -1.5% | Potency [5] | Potency [6] | Potency [7] | Potency [8] | Potency [9]

CC1(C)[C@@H](O[C@H]2O[C@H](C(=O)O)[C@@H](O)[C@H](O)[C@H]2O[C@@H]2O[C@H](C(=O)O)[C@@H](O)[C@H](O)[C@H]2O)CC[C@]2(C)[C@H]3C(=O)C=C4[C@@H]5C[C@@](C)(C(=O)O)CC[C@]5(C)CC[C@@]4(C)[C@]3(C)CC[C@@H]12
inactive: Potency [1] | Potency [2] | Potency [3] | max response [10] -4.4% and 0.425% | Potency [5] | Potency [6] | Potency [7] | Potency [8]

CC(=O)Nc1ccc(CC(=O)O)cc1
inactive: Potency [1] | Potency [2] | Potency [3] | max response [10] -18.8% and 1.34% | Potency [4] | Potency [5] | Potency [6] | Potency [7] | Potency [8] | Potency [9]

O=C1CCCCCCCCCCC1
inactive: Potency [1] | Potency [2] | Potency [3] | max response [10] -9.58% and -0.296% | Potency [5] | Potency [6] | Potency [7] | Potency [8] | Potency [9]

N#CCC(=O)O
inactive: Potency [1] | Potency [2] | Potency [3] | max response [10] -0.419% and 10.1% | Potency [5] | Potency [6] | Potency [7] | Potency [8] | Potency [9]

Nc1cccc(N)n1
inactive: Potency [1] | Potency [2] | Potency [3] | max response [10] 0.328% and -0.427% | Potency [5] | Potency [6] | Potency [7] | Potency [8] | Potency [9]

CN1CCCC1=O
inactive: Potency [1] | Potency [2] | Potency [3] | max response [10] 8.67% and -2.64% | Potency [4] | Potency [5] | Potency [6] | Potency [7] | Potency [8] | Potency [9]

CCc1cccc(O)c1
inactive: Potency [1] | Potency [2] | Potency [3] | max response [10] -1.01% and 0% | Potency [4] | Potency [5] | Potency [6] | Potency [7] | Potency [8] | Potency [9]

Oc1ccc(Cc2ccccc2O)cc1
inactive: Potency [1] | Potency [3] | Potency [5] | Potency [6] | Potency [7] | Potency [8] | Potency [9]
active: Potency [2] 15.5 µM | Potency [10] 14 µM and 17.4 µM

CCOC(=O)CC(=O)OCC
inactive: Potency [1] | Potency [2] | Potency [3] | max response [10] 5.3% and 0.825% | Potency [5] | Potency [6] | Potency [7] | Potency [8] | Potency [9]

CC1=CC(=O)CC(C)(C)C1
25.3 µM (active) and inactive: Potency [1] | Potency [8]
inactive: Potency [2] | Potency [3] | max response [10] 9.76% | Potency [5] | Potency [6] | Potency [7] | Potency [9]

Clc1cccc(Cl)c1NC1=NCCN1
inactive: Potency [1] | Potency [2] | Potency [3] | max response [10] 1.29% and 0.883% | Potency [5] | Potency [6] | Potency [7] | Potency [8] | Potency [9]

Cc1cccc(C)c1[N+](=O)[O-]
inactive: Potency [1] | Potency [2] | Potency [3] | max response [10] -0.329% | Potency [5] | Potency [6] | Potency [7] | Potency [8] | Potency [9]

COc1c2ccoc2cc2oc(=O)ccc12
inactive: Potency [1] | Potency [2] | Potency [3] | max response [10] -25.5% and -38.4% | Potency [5] | Potency [6] | Potency [7] | Potency [8] | Potency [9]

CCCCCCC(=O)O
inactive: Potency [1] | Potency [2] | Potency [3] | Potency [4] | Potency [5] | Potency [6] | Potency [7] | Potency [8] | Potency [9]

CCCCC(CC)COC(=O)c1ccc(C(=O)OCC(CC)CCCC)cc1 (stereo unspecified)
inactive: Potency [1] | Potency [2] | Potency [3] | max response [10] 10.3% and 17.5% | Potency [5] | Potency [6] | Potency [7] | Potency [8] | Potency [9]

CCOC(=O)c1ccc(O)cc1
inactive: Potency [1] | Potency [2] | Potency [3] | max response [10] -23.5% and -3.47% | Potency [4] | Potency [5] | Potency [6] | Potency [7] | Potency [8] | Potency [9]

Cc1ccc([N+](=O)[O-])cc1N
inactive: Potency [1] | Potency [2] | Potency [3] | max response [10] 10.1% and 0.36% | Potency [5] | Potency [6] | Potency [7] | Potency [8] | Potency [9]

Brc1ccc(Oc2ccc(Br)cc2)cc1
inactive: Potency [1] | Potency [2] | Potency [3] | max response [10] -1.97% and -5.7% | Potency [5] | Potency [6] | Potency [7] | Potency [8] | Potency [9]

CC(=O)C(C)C
inactive: Potency [1] | Potency [2] | Potency [3] | max response [10] 9.65% | Potency [5] | Potency [6] | Potency [7] | Potency [8] | Potency [9]
